The structures appear in SMILES notation. Results filed as inconclusive are left out. Entries that show only a call come without a potency. Values without a mark were called inactive. The source made the active and inactive calls. Calls come from the whole dose curve; as a rule, active = well fitted inhibition curve with a large enough effect; inconclusive = small, poorly fitted or top-dose-only effect; inactive = flat fitted curve, though single readings scatter.
Potency is the fitted concentration of half-maximal effect.

The assay in a line: P-glycoprotein substrates identified in KB-8-5-11 adenocarcinoma cell line, qHTS therapeutic library screen (AID 1346987). Note: nearly all actives have a fitted effect of over 65% in size. The following applies: KB-8-5-11 (P-gp overexpressing) viability, CellTiter-Glo, 72 h; series mostly up to 44.5 µM. In a few lines:
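Human cervical adenocarcinoma KB-8-5-11 cells, selected in colchicine to over-express P-gp and assayed without it, were exposed for 72 h to titrated compounds. An ATP-based luminescent viability signal gave AC50.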
(In general: qHTS replaces the single test concentration by a dilution series.)
`CC(C)=CCCC1(C)C2CCC1(C)C(O)C2` (stereo not given): the Potency entry is “inactive”.

Regarding `C=C(C)C(=O)O[C@H]1[C@H]2C(=C)C(=O)O[C@@H]2/C=C(\CO)CC/C=C(/C=O)[C@@H]1O`, the Potency entry is “inactive”.

For `COc1ccccc1-c1ccc(-c2cn(C(=O)N3CCCCC3Cc3ccccc3)nn2)cc1` (stereo not given), the Potency entry was “inactive”.

`CN(C(=O)CO)c1c(I)c(C(=O)NCC(O)CO)c(I)c(C(=O)NCC(O)CO)c1I` (stereo not given): the Potency entry is “inactive”.

Turning to `Cc1nnc(C[C@@H]2C=C(c3ccc(Cl)cc3)c3ccccc3-n3c(C)nnc32)o1`, the Potency was 2.59 µM (active).

As to `C=CC(C)(C)C12CC3C(=O)N4C(CC5(C(C)(C)C=C)c6ccccc6NC45)C(=O)N3C1Nc1ccccc12` (stereo not given), the Potency entry is “inactive”.

Turning to `C=C1C(=O)OC2C=C(C)CC/C=C(\CO)CC(O)C12` (stereo not given), the Potency result was “inactive”.

Turning to `CCNC1(C(N)=O)CCN(c2ncnc3c2nc(-c2ccccc2Cl)n3-c2ccc(Cl)cc2)CC1`, the Potency entry is “inactive”.

For the compound `Cc1cc2c(c(=O)o1)C=C1CC[C@H]([C@H](C)Cn3cnc(=N)c4[nH]cnc43)C[C@@H]1O2`, the Potency entry is “inactive”.

For the compound `CC(C)(C)c1ccc2c(c1)CC[C@H]2NC(=O)Nc1cccc2[nH]ncc12`, the Potency entry was “inactive”.

As for `c1ccc(-c2ccc(CNc3nc(-c4ccccn4)nnc3-c3ccccc3)cc2)cc1`, the Potency is 4.61 µM (active).

Turning to `CC1(CO)CC2C(O)C3=C(CC(C)(O)C2C1)C(=O)OC3` (stereo not given), the Potency entry is “inactive”.

As to `COc1cc(C[C@@H]2NCCc3cc(O)c(O)cc32)cc(OC)c1OC`, the Potency result is “inactive”.

On to `C=CC(=O)N1CCC[C@@H](n2nc(-c3cccc(C(=O)Nc4ccc(C(C)C)c(C)c4)c3)c3c(N)ncnc32)C1`, for which the Potency entry is “inactive”.

Consider `O=C(NCCN1CCOCC1)c1cc2c(Oc3ccc(NC(=O)C4(C(=O)Nc5ccc(F)cc5)CC4)cc3)ccnc2[nH]1`, for which the Potency result was “inactive”.

On to `COC(=O)c1ccc(N2CCN(C)CC2)c(NC(=O)c2cccc(OC)c2)c1`, for which the Potency result is “inactive”.

Take `O=[N+]([O-])c1cn2c(n1)OC[C@@H](OCc1ccc(-c3ccc(OC(F)(F)F)cc3)nc1)C2`: the Potency result was “inactive”.

`NCCOc1cc(C(=O)Nc2cc(OCCN)c3ccccc3n2)nc(C(=O)Nc2cc(OCCN)c3ccccc3n2)c1`: the Potency entry is “inactive”.

`CCC(C(C)O)n1ncn(-c2ccc(N3CCN(c4ccc(OCC5COC(Cn6cncn6)(c6ccc(F)cc6F)C5)cc4)CC3)cc2)c1=O` (stereo not given): the Potency is 18.4 µM (active).

With `CC(C)(Cc1nc(-c2ccc(O)cn2)no1)C(=O)NC1=C(C(=O)O)CCCC1`, the Potency entry was “inactive”.

For the compound `C=C(C)C(=O)O[C@H]1C[C@@](C)(O)C2(O)CCC(C)(/C=C3/OC(=O)C(COC)=C31)O2` (stereo not given in full), the Potency is 6.4 µM (active).

For `C=C1C(=O)O[C@@H]2[C@H]3C(C)=CC(=O)C3=C(C)CC[C@@H]12`, the Potency is 14.6 µM (active).

Take `CC(=O)OC/C(=C/C(=O)O)CC[C@@H]1C(C=O)=CC[C@@H]2C(C)(C)CCC[C@@]12C`: the Potency result was “inactive”.

With `CO[C@@H]1CC(OC2CCC3(C)C(CCC45CCC(C6=CC(=O)OC6)C(C)(CCC43)C5=O)C2)O[C@H](C)[C@@H]1O[C@@H]1O[C@H](CO[C@@H]2O[C@H](CO)[C@@H](O)[C@H](O)[C@H]2O)[C@@H](O)[C@H](O)[C@H]1O` (stereo not given in full), the Potency was 4.37 µM (active).

Take `CN(C)CCN(Cc1ccc(-c2ccc(CNCCc3ccccc3)cc2)cc1)C(=O)CCC1CCCC1`: the Potency was 4.11 µM (active).

As for `O=C(CCl)Nc1cccc(NC2=NS(=O)(=O)c3ccccc32)c1`, the Potency is 18.4 µM (active).

Consider `CNC(=O)c1ccc2c(c1)CCO[C@H]2CCN1CCN(c2ccc(OC)cc2)CC1`, for which the Potency result is “inactive”.

In the case of `CCCC1(CCC)CCC2(CCN(CCCN(CC)CC)C2)CC1`, the Potency is 2.31 µM (active).

As for `O=C[C@H](O)[C@@H](O)[C@H](O[C@H]1O[C@H](CO)[C@@H](O[C@H]2O[C@H](CO)[C@@H](O)[C@H](O)[C@H]2O)[C@H](O)[C@H]1O)[C@H](O)CO`, the Potency entry is “inactive”.

As to `CCNC(=O)N1CCCN(c2ccc(C(=O)NCCc3ccc(Cl)cc3Cl)cc2NC(=O)c2cccc(Cl)c2)CC1`, the Potency result was “inactive”.

Turning to `Cc1cc(C)c(-n2cc(C)c3c(Cl)nc(C)nc32)c(C)c1`, the Potency result was “inactive”.

Take `O=C1C(Cc2ccc(O)cc2)N2C(=O)CCN(C(=O)NCc3ccccc3)C2CN1Cc1cccc2ccccc12` (stereo not given): the Potency entry was “inactive”.

For the compound `COc1ccc(CNCc2cccc3ccccc23)cc1`, the Potency result is “inactive”.

Take `C/C=C(/CC[C@@H](C)[C@H]1CC[C@H]2C3=CC[C@H]4[C@H](C)[C@@H](O)CC[C@]4(C)[C@H]3CC[C@]12C)C(C)C`: the Potency result was “inactive”.

As for `CC(=O)O[C@@H]1C[C@]2(C)[C@@]3(CCC4[C@@]5(C)CC[C@H](O[C@@H]6O[C@H](C(=O)O)[C@@H](O)[C@H](OC7OC(CO)C(O)C(O)[C@H]7O[C@@H]7O[C@@H](C)[C@H](O)[C@@H](O)[C@H]7O[C@@H]7OC[C@](O)(CO)[C@H]7O)[C@H]6OC6OC(CO)C(O)C(O)C6O)C(C)(C)C5CC[C@]42C)OC[C@@]12CCC(C)(C)CC23` (stereo not given in full), the activity change, negative = cytotoxicity is -11.3% [at 9.29 µM].

Source of the values: PubChem BioAssay (NCATS).
